According to the supplement of paper PMC7156485:
Several values for one entry are separate records, joined by “and”; a condition that tells them apart may be missing. Equal values may be shown once. ± gives the standard deviation of the averaged measurements.

Experiments:
Details in all cases: concentration: 10 µM; 24 h
[1] = test system: HCC1569; assay: cell number relative to DMSO (% of DMSO); higher = more cells (less growth inhibition / toxicity)
Procedure, shortened: (§1)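 Cells were seeded at 800 per well in 384-well plates with RPMI containing 10% FBS; both HCC1569 and TDF lines were used. Compounds were added at 10 µM for 24 h at 37 °C, in triplicate, before fixation in 3.7% formaldehyde and staining with a rabbit anti-H1.0 antibody, an AlexaFluor 647 secondary and DAPI. H1.0 nuclear intensity or cell number is reported as percent of the plate control using the median of replicates, and HCC1569 values were smoothed for positional effects.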

[2] = test system: TDF; assay: as above
Procedure, shortened: as §1

[3] = test system: TDF; assay: H1.0 immunofluorescence intensity relative to DMSO (% of DMSO); higher = stronger H1.0 induction, active = 120 or more
Procedure, shortened: as §1

[4] = test system: HCC1569; assay: H1.0 immunofluorescence intensity relative to DMSO (% of DMSO); higher = stronger H1.0 induction, active = 140 or more
Procedure, shortened: as §1
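Wherever H1.0 immunofluorescence intensity relative to DMSO is given: TDF is a line of transformed human dermal fibroblasts of mesenchymal origin.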
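Wherever cell number relative to DMSO is given: TDF denotes transformed human dermal fibroblasts of mesenchymal origin.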

SMILES | cell number [1] | cell number [2] | H1.0 immunofluorescence intensity [3] | H1.0 immunofluorescence intensity [4]
C=C1CCC2OC2(C)CCC2C1CC2(C)C (stereo not given) [Caryophylline] | 104 | 99 | 105 (inactive) | 91.3 (inactive)
COc1cc2oc(=O)ccc2cc1O [Isoscopoletine] | 105 | 92.4 | 102 (inactive) | 89.1 (inactive)
Br.CN(C)CCCC1(c2ccc(F)cc2)OCc2cc(C#N)ccc21 (stereo not given) [Citalopram hydrobromide] | 101 | 103 | 96 (inactive) | 92.5 (inactive)
COc1cc2c(cc1CC=C(C)C)C(=O)CC(c1ccc(O)cc1)O2 (stereo not given) [Bavachinin A] | 103 | 104 | 99.5 (inactive) | 96.7 (inactive)
COc1ccc(-c2cc(=O)c3c(O)cc(O)cc3o2)cc1 [Acacetine] | 98.4 | 95.3 | 100 (inactive) | 90.7 (inactive)
Oc1cc(O)cc(C=Cc2ccc(O)c(O)c2)c1 [Piceatannol] | 90.4 ± 5.3 | 93.7 ± 4.5 | 97.2 (inactive) | 114 (inactive)
C#Cc1cccc(Nc2ncnc3cc(OCCOC)c(OCCOC)cc23)c1 [Erlotinib] | 94.8 ± 8 | 94.5 ± 3.9 | 91.3 (inactive) | 108 (inactive)
CC(=O)ONC1=c2ccccc2=NC1=C1C(=O)Nc2cc(Br)ccc21 | 55.8 | 51.1 | 116 (inactive) | 188 (active)
CCCCCCCCC=CCCCCCCCCC(=O)O [10(E)-Nonadecenoic acid] | 96.1 | 98.8 | 97.4 (inactive) | 101 (inactive)
CC(OC1OCCN(Cc2nc(=O)[nH][nH]2)C1c1ccc(F)cc1)c1cc(C(F)(F)F)cc(C(F)(F)F)c1 (stereo not given) [Aprepitant] | 101 | 96.8 | 99.3 (inactive) | 107 (inactive)
CS(=O)(=O)O.Cc1ccc(NC(=O)c2ccc(CN3CCN(C)CC3)cc2)cc1Nc1nccc(-c2cccnc2)n1 [Imatinib] | 93.4 | 95.8 | 107 (inactive) | 127 (inactive)
CC(=O)C1(O)CCC2C3CCC4=CC(=O)CCC4(C)C3CCC21C (stereo not given) [17- Hydroxyprogesterone] | 104 | 96 | 94 (inactive) | 104 (inactive)
O=C(O)c1cc(N(Cc2ccccc2O)Cc2ccccc2O)ccc1O [Lavendustin B] | 102 | 95.2 | 94.5 (inactive) | 93.1 (inactive)
O=C1NC(=O)C(=Cc2ccc(-c3ccc(F)cc3O)o2)S1 | 97.3 | 104 | 95.1 (inactive) | 97.7 (inactive)
CCN(CC)CCCCN1c2ccccc2Oc2ccc(Cl)cc21.Cl [Akt Inhibitor X] | 83 | 87.1 | 108 (inactive) | 150 (active)
N=C([NH3+])N1CCc2ccccc2C1.N=C([NH3+])N1CCc2ccccc2C1.O=S(=O)([O-])[O-] [Debrisoquin sulfate] | 104 | 107 | 101 (inactive) | 101 (inactive)
C[n+]1ccccc1CC(=O)c1ccc(Br)cc1.[I-] [2-[2-(4-bromophenyl)-2-oxoethyl]-1-methylpyridinium iodide] | 98.7 | 87.6 | 96.4 (inactive) | 97.5 (inactive)
CNCCNS(=O)(=O)c1cccc2cnccc12.Cl.Cl [H-8 dihydrochloride] | 105 | 101 | 91.8 (inactive) | 77.5 (inactive)
COc1cc2c(Nc3ccc(NC(=O)c4ccccc4)cc3)ncnc2cc1OCCCN1CCOCC1 | 49.8 | 44 | 126 (active) | 151 (active)
CC(=O)C(C)=NO [2,3-Butanedione monoxime] | 100 | 95.2 | 106 (inactive) | 115 (inactive)
CC(Cc1ccc(O)c(O)c1)C(C)Cc1ccc(O)c(O)c1 (stereo not given) | 72.5 and 72.1 | 108 and 87.9 | 100 (inactive) and 95.2 (inactive) | 116 (inactive) and 122 (inactive)
CCN(CC)CCNC(=O)c1ccc(N)cc1.Cl [Procainamide.HCl] | 108 | 101 | 91.2 (inactive) | 101 (inactive)
O=Nc1ccc2oc(=O)ccc2c1 [6-Nitroso-1,2-benzopyrone] | 100 | 103 | 92.2 (inactive) | 101 (inactive)
CN1CCCC1c1cccnc1 (single isomer, unassigned; (-)) [(-)-Nicotine] | 99.2 | 114 | 94.2 (inactive) | 80 (inactive)
CCCC1CC(C(=O)NC(C(C)Cl)C2OC(SC)C(O)C(O)C2O)N(C)C1.Cl (stereo not given) [Clindamycin.HCl] | 111 | 110 | 106 (inactive) | 91.3 (inactive)
